ELG1 repair inh: inhibitors of ELG1-dependent DNA repair in HEK293T cells; Potency, µM (top dose mostly 46.1 µM), for inactives: at the highest dose activity change, negative = inhibition, usual class: inhibitors; 2.3% of 330,000 active; HEK293T ELG1-luciferase reporter, luminescence, 16 h; DNA damage induced by 5-fluorouridine; note: % is set by controls: 0 for no effect and ±100 for the full control effect; nearly all actives have a fitted effect of over 55% in size
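Quantitative HTS, concentration-response format. 2,000 cells/well co-treated with 5-fluorouridine and compound, 16 hr in 5% CO2 at 37 °C; ONE-Glo luminescence read after 30 min.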
KB-3-1 tox: KB-3-1 parental cell cytotoxicity | KB-3-1 viability, CellTiter-Glo ATP luminescence, 72 h | Potency, µM (titrated, usually from 46.1 µM), usual class: cytotoxic | 1.4% of 400,000 active | AID 1347075; note: % is set by controls: 0 for no effect and ±100 for the full control effect; nearly all actives have a fitted effect of over 60% in size
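Using CellTiter-Glo luminescence, growth of non-resistant KB-3-1 adenocarcinoma cells is assessed 72 h after pin-tool compound addition at 37 °C. Normalized responses across the concentration series yield fitted curves.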
KB-V1 MDR tox: KB-V1 MDR subline cytotoxicity | KB-V1 MDR cells viability, CellTiter-Glo, 72 h | Potency, µM (highest dose often 46.1 µM), actives largely listed as cytotoxic | 3.4% of 400,000 active; note: % is set by controls: 0 for no effect and ±100 for the full control effect; nearly all actives have a fitted effect of over 60% in size
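Compound-treated KB-V1 multidrug-resistant cells, 72 h, 37 degrees C; viability by CellTiter-Glo. Fitted qHTS curves give the values.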
SW480 rereplic: DNA re-replication induction in SW480 cells. SW480 DNA re-replication, Hoechst DNA content imaging, 48 h. Potency, µM (doses to about 46.1 µM), for inactives: at the top dose re-replication activation, actives largely listed as activators. 1.8% of 340,000 active. AID 624297; note: % of control where 0% means no effect; nearly all actives have a fitted effect of over 55% in size
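Compounds, transferred as 23 nL by pin tool, were incubated with cells for 48 hr; DNA content per nucleus was then quantified by Hoechst staining and fluorescence plate imaging.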
MCF10A rerep: inducers of DNA re-replication in MCF 10A breast cells | Potency, µM (top dose mostly 46.1 µM), inactives show at the highest dose activity, positive = re-replication, most hits filed as activators | MCF 10A DNA re-replication, Hoechst nuclear intensity, 48 h | AID 624296 | 2.9% of 350,000 active; note: % of control where 0% means no effect; nearly all actives have a fitted effect of over 50% in size
* marks the source's active call; other numbers are inactive results; i = inactive; ? = inconclusive; . = no result given. Rows were chosen to be rich in hits. Some 8.1% of all compounds tested hit in one or more screens of this group. Calls come from the whole dose curve; as a rule, active = well fitted curve in the direction sought with a large enough effect; inconclusive = small, poorly fitted or top-dose-only effect, or another doubt; inactive = no such curve, though single readings can be large; an effect the other way counts as inactive or inconclusive. Potency is the fitted concentration of half-maximal effect.

SMILES	ELG1 repair inh	KB-3-1 tox	KB-V1 MDR tox	SW480 rereplic	MCF10A rerep
CCOCCCNC(=O)c1c(N)n(-c2ccc(S(N)(=O)=O)cc2)c2nc3ccccc3nc12	27.2%	i	i	?	?
O=C1C2CCCCC2C(=O)N1c1cccc(OS(=O)(=O)c2ccccc2)c1 (configuration not stated)	0.8%	i	i	-7.0%	0.7%
O=c1/c(=C\c2cccc(O)c2)sc2nc(-c3ccccc3)c(-c3ccccc3)n12	-5.1%	i	i	-6.4%	4.61µM*
O=C(/C=C/c1ccco1)N(Cc1cccc(F)c1)C1CCS(=O)(=O)C1 (configuration not stated)	-0.1%	i	i	23.7%	11.8%
O=C(/C=C/c1ccc(Cl)cc1Cl)N1CCN(c2ccccc2[N+](=O)[O-])CC1	?	i	i	?	7.9%
O=C(Nc1ccccc1)Nc1ccc(O)c2ccccc12	.	i	i	?	1.5%
COc1cc(/C=C/C(=O)C2C(=O)C=C(C)OC2=O)cc(OC)c1O (configuration not stated)	2.59µM*	?	i	5.1%	14.2%
CCOC(=O)N1CCN(C(=O)c2ccc(NS(=O)(=O)c3ccc(C)cc3)cc2)CC1	-23.2%	i	i	-2.9%	0.3%
C=CCN1C(c2ccccc2)=CS/C1=C(\C#N)c1nnc2n1CCCCC2	11.2µM*	i	?	2.2%	-9.6%
CCN(CC)c1ccc(NC(=O)c2cnc3ccccn3c2=O)c(C)c1	-3.1%	i	3.66µM*	3.2%	?
CCCCSc1nnc(CNC(=O)C23CC4CC(CC(C4)C2)C3)n1Cc1ccccc1	-9.8%	?	2.59µM*	13.0%	?
CCOc1cc(/C=C/c2nc3ccccc3s2)ccc1OCC(=O)N1CCOCC1	23.1µM*	i	?	?	?
c1cncc(CNc2nc(-c3cccnc3)nc3ccccc23)c1	-6.6%	i	i	2.4%	3.7%
O=C1c2ccc(-c3nc4ccccc4o3)cc2C(=O)N1Cc1cccnc1	.	i	i	?	9.2µM*
C#CCNC(=O)C1=C[C@H](c2cn(C(C)=O)c3ccccc23)C[C@H](OCc2ccc(CO)cc2)O1	?	i	i	-0.8%	-0.9%
CC1CCN(C(=O)c2ncn(Cc3ccccc3)c2C(=O)N2CCC(C)CC2)CC1	3.4%	i	i	-11.5%	-44.1%
CN(NS(=O)(=O)c1ccc(Cl)cc1)c1nc(C(F)(F)F)nc2ccccc12	23.1µM*	i	i	-0.4%	-17.9%
CC(C)(C)n1nc2c(c1NC(=O)Cc1ccc([N+](=O)[O-])cc1)CS(=O)(=O)C2	-5.9%	.	.	-2.2%	-11.1%
COc1ccc(Br)cc1CNC(=O)C1CCCCN1S(=O)(=O)c1ccc(F)cc1 (configuration not stated)	.	i	i	.	.
CC1(C)CC(=O)C(C(c2ccncc2)C2C(=O)CC(C)(C)CC2=O)C(=O)C1	4.5%	i	i	5.6%	1.4%
Cc1cc(NC(=O)c2ccc(-c3ccccc3[N+](=O)[O-])o2)no1	15.5%	i	i	-3.4%	1.5%
Cn1nc(C(=O)NCc2ccccc2)c2ccccc2c1=O	?	i	i	-0.8%	19.8%
O=C(/C=C/c1ccc(Cl)c([N+](=O)[O-])c1)Nc1cccc(NC(=O)c2ccco2)c1	?	i	i	?	?
COc1ccc(CNC(=O)c2cc(S(=O)(=O)N3CCCCC3)ccc2Cl)cc1OC	6.51µM*	i	i	?	0.2%
Cc1cccc(NS(=O)(=O)c2nnc(NC(=O)C3CCCCC3)s2)c1	-3.7%	i	i	-4.9%	2.8%
O=C(NCCCN1CCN(CCCNC(=O)c2ccccc2F)CC1)c1ccccc1F	12.2%	i	i	7.31µM*	18.8%
CCN(CC)S(=O)(=O)c1cccc(-c2nnc(SCc3ncc(-c4ccccc4)o3)n2C)c1	20.6µM*	i	i	-2.4%	0.8%

Bioassay records deposited in PubChem by National Center for Advancing Translational Sciences (NCATS).
